Only a selection was taken, and hits are over-represented in it overall.
CBFb RUNX1 block: blocks binding between human CBF-beta and RUNX1; 230,000 tested, under 10 active; AID 1477; Potency, µM (top dose mostly 59.8 µM), inactives show top-dose activity, negative = inhibition, most hits filed as inhibitors; AlphaScreen CBFb-His/RUNX1-biotin binding, biochemical; Q01196+Q13951; active = well fitted curve in the direction sought with a large enough effect; inconclusive = small, poorly fitted or top-dose-only effect, or effect the other way, or another doubt; inactive = no such curve, though single readings can be large or run the other way; also: % of control where 0% means no effect
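His-tagged CBF-beta and biotinylated RUNX1 (30 nM each) were premixed 20 min at room temperature, exposed to compound for 15 min, then given nickel-chelate and streptavidin AlphaScreen beads (50 ng each). After 90 min, AlphaScreen signal was read.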
Rango-impB inh: inhibitors of Rango-importin beta complex formation; Q14974; AID 540263; Potency, µM (top dose mostly 92.2 µM), inactives show at the highest dose inhibition of complex formation; Rango CFP/YFP FRET sensor + importin beta, 45 min; actives 0.031% (n = 340,000);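 also: potency is read from the fitted curve at half-maximal effect; 0% = DMSO wells and 100% = buffer wells lacking importin beta; nearly all actives have a fitted effect of over 15% in size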
Target sequence (Q14974 whole entry, looked up): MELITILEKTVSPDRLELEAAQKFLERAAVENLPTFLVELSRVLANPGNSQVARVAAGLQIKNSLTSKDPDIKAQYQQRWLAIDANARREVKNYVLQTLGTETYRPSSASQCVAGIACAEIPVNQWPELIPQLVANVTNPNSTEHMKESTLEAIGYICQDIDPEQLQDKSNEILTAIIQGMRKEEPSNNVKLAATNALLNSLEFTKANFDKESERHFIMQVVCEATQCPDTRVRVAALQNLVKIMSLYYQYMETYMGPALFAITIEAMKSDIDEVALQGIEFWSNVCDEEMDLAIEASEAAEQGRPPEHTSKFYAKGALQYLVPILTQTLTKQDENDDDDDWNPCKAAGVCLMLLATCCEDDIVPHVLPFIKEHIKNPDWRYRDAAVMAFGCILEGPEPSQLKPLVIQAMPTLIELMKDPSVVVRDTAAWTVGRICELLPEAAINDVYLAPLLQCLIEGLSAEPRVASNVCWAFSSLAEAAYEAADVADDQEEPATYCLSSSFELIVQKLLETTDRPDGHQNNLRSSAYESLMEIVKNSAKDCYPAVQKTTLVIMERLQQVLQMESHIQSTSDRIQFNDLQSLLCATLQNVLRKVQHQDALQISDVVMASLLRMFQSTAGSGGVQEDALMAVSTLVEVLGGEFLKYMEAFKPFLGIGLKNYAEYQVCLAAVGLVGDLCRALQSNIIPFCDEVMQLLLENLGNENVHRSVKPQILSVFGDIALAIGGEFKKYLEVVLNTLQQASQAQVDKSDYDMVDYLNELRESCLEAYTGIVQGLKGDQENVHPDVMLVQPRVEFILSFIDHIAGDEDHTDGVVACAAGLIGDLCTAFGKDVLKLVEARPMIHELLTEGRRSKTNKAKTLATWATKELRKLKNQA
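Inhibition scored from the CFP 486 nm/YFP 530 nm FRET ratio 45 min after adding 0.125 microM importin beta to 50 nM Rango biosensor preincubated 5 min with compound (room temperature, PBS with DTT, Tween-20, BSA). No-importin wells as positive control.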
MBNL1-CUG inh: MBNL1-poly(CUG) RNA binding inhibition | Q9NR56 | TR-FRET MBNL1-His/biotin-(CUG)12 binding, 665/545 ratio | Potency, µM (series often up to 57.5 µM), inactives show at the top dose activity change, negative = inhibition, actives largely listed as inhibitors | actives 0.036% (n = 280,000); active = well fitted inhibition curve with a large enough effect in the signal ratio, with a control signal flat, not every such curve was filed as active; inconclusive = small, poorly fitted or top-dose-only effect, or effect the other way, or a change in a side signal; inactive = no such curve, though single readings can be large or run the other way; the % refers to the signal ratio; also: potency is read from the fitted curve at half-maximal effect; % is scaled to controls: 0 for no effect and ±100 for the full control effect
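Compounds (final 92 nM to 58 uM) are added to His-tagged MBNL1 and biotin-(CUG)12, then terbium anti-His antibody and streptavidin-XL665 (5 nM final). After 60 min at room temperature, the 665/545 nm ratio is read.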
ClpP mod: qHTS Assay for Activators of ClpP; Potency, µM (series often up to 57.5 µM), inactives show at the top dose activity change, negative = active; purified B. subtilis ClpP, FRET peptide cleavage, 20 min; ATP-dependent Clp protease proteolytic subunit (Bacillus subtilis (strain 168)), P80244; AID 651965, 2013; actives 1.9% (n = 340,000); active = well fitted falling curve with a large enough effect; inconclusive = small, poorly fitted or top-dose-only effect; inactive = no such curve, though single readings can be large or run the other way; also: potency is read from the fitted curve at half-maximal effect; the source files actives as falling curves though it sought activators and does not explain the sign; nearly all actives have a fitted effect of over 65% in size
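ClpP 10 microg/mL final, pH 8 Tris/KCl buffer with BSA, glycerol, Tween-20; compound pinned in; FRET-FV substrate; RT 20 min; Ex320/Em430; ΔFRET vs ADEP 5.8 microM, DMSO, no enzyme.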
Rango release inh: inhibition of RanGTP-driven Rango-importin beta dissociation. Biochemical FRET Rango-importin beta, RanGTP-induced dissociation. Potency, µM (titrated, usually from 46.1 µM), for the others: top-dose activity change, negative = inhibition. actives 0.071% (n = 340,000); also: potency is read from the fitted curve at half-maximal effect; % of control where 0% means no effect; nearly all actives have a fitted effect of over 45% in size
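Rango/importin beta premix (0.1/0.25 uM final), PBS + 1 mM DTT + 0.02% Tween-20 + 0.1% BSA; cpd 5 min RT; FRET pre-read; + RanGTP-RCC1 (0.6 uM Ran, 2 mM GTP, 0.2 uM RCC1); 45 min RT; FRET post-read, ex 430, em 486/530 nm.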
Starred values were filed as active, the others as inactive; ? = inconclusive; · = no result shown; [ ] = remark or other dose. Unless noted, calls follow the shape of the full dose curve.

SMILES	CBFb RUNX1 block	Rango-impB inh	MBNL1-CUG inh	ClpP mod	Rango release inh
CCc1nc2n[nH]c(N)c2c2c1CSC(C)(C)C2	7%	0%	-1%	1%	-3%
CC(C)n1cc(/C=C2\NC(=O)N(c3cccc(Cl)c3)C2=O)c2ccccc21	-2%	?	6%	-4%	?
Nc1c(Cl)cc(/C=C2\C=Cc3ccccc32)cc1Cl	·	·	·	-1%	·
CC(=O)c1ccc(NC(=O)CSc2nc(C3CC3)nc3ccccc23)cc1	·	0%	26%	0%	6%
COc1cccc(/C=C/c2onc(C)c2S(=O)(=O)N2CCC(C(=O)N3CCC(C)CC3)CC2)c1	·	·	·	32µM*	·
CC(C)OCCCNc1ncnc2c1[nH]c1ccccc12	-2%	3%	10%	18µM*	-3%
Cc1cccc(-n2c(=O)c3c(c4cc(C)ccc4n3C)n(CC(=O)NCC3CCCO3)c2=O)c1 (stereo unspecified)	·	·	·	4%	·
O=C(Cc1ccccc1)Nc1cccc(-c2nc3ncccc3o2)c1	9%	0%	-2%	28µM*	2%
O=C(Cc1cccs1)Nc1nnc(-c2ccncc2)s1	-3%	-1%	1%	28µM*	?
Cc1cc(C)c(NC(=O)c2cc(S(=O)(=O)N3CCN(c4ccccc4F)CC3)ccc2F)c(C)c1	·	·	·	-4%	·
N=c1ccccn1CC(O)COc1ccccc1 (stereo unspecified)	7%	3%	16%	?	12%
CCc1sc(-c2cc3cccc(OC)c3oc2=O)nc1-c1ccccc1	·	·	·	14µM*	·
NCCCN(Cc1ccc(Cl)c(Cl)c1)c1ccc(Br)cn1	·	·	·	-4%	·
Cc1cc(-c2ccc(F)cc2)nc2cc(C(N)=O)nn12	-8%	-3%	?	?	0%
Cc1cc(=O)oc2cc(O)cc(OCc3ccccc3)c12	·	?	·	-8%	8.2µM*
Cc1cc(C)cc(NC(=O)CCc2c(C)nc3c(c2C)c(=O)n(C)c(=O)n3C)c1	·	·	·	-1%	·
Cc1ccc2nc(NCc3ccccc3)c3nncn3c2c1	·	·	·	-6%	·
COc1ccc2oc(=Nc3ccc(C(=O)O)cc3)c(C(=O)NCc3ccco3)cc2c1	-20%	-2%	8%	-2%	9%
C[C@]12C[C@H](O)CC(CO)(CO)C1[C@H](O)C[C@@]13CC4[C@@H](CC12)[C@@]4(C)C3 (stereo partly specified)	11%	·	·	·	·
Cc1cccc(N2CCN(C(=O)c3cc4ccc5cccnc5c4[nH]3)CC2)c1C	·	·	·	-9%	·
CC1CCCCN1C(=O)c1cnn2c(C(F)(F)F)cc(-c3ccco3)nc12 (stereo unspecified)	-2%	?	7%	-10%	9.2µM*
Cc1ccc(S(=O)(=O)c2c(N)n(/N=C/c3ccco3)c3nc4ccccc4nc23)cc1	-27%	?	23%	8.9µM*	?
COCCCn1c2nc3ccccc3nc2c2c(=O)n(CC3CCCO3)cnc21 (stereo unspecified)	5%	0%	?	13µM*	0%
CNS(=O)(=O)c1cn(CC(=O)Nc2cccc(C(F)(F)F)c2)cc1S(=O)(=O)NC	·	·	·	1%	·
Cc1cccc(-c2cc(NC(=O)c3ccccc3C)n(-c3ccccc3)n2)c1	·	·	·	0%	·
SMILES	CBFb RUNX1 block	Rango-impB inh	MBNL1-CUG inh	ClpP mod	Rango release inh
CC(C)Oc1ccc2c3c(c(=O)oc2c1)CCC3	6%	2%	4%	?	-7%
COc1ccccc1Nc1ncnc2scc(-c3ccc(F)cc3)c12	·	·	·	28µM*	·
CCn1cc(C(=O)Nc2ccc(OC)c(S(=O)(=O)N3CCCCC3)c2)c(=O)c2ccc(C)nc21	2%	-5%	·	32µM*	20%
COc1ccc(CC(=O)NNc2ncnc3c2cnn3-c2ccccc2)cc1	4%	1%	2%	-4%	-12%
CC(=O)N1CCc2cc(S(=O)(=O)NC(Cc3ccccc3)C(=O)Nc3ccc(Cl)cc3)ccc21 (stereo unspecified)	·	·	·	0%	·
COCCCNC(=O)CSc1nc(-c2cccc(F)c2)[nH]c1-c1ccccc1	·	·	·	28µM*	·
CCOC(=O)c1c(NC(=O)CSc2cn(CCNC(=O)c3ccccc3F)c3ccccc23)sc2c1CCCC2	·	·	·	-19%	·
CCn1cc(C(=O)Nc2ccc(C(=O)N3CCCC3)cc2)c(=O)c2ccc(C)nc21	8%	·	-6%	·	·
COc1ccccc1C(=O)NC1=NC(c2ccc(Br)cc2)CC(=O)N1 (stereo unspecified)	·	·	·	32µM*	·
C[C@H]1COC(=O)[C@H]2CCCN2C(=O)[C@@H](C)COC(=O)[C@H](Cc2ccccc2)NC1=O	19%[13.1 µM]	·	·	·	·
CC1(C)CC(=O)c2cc(C(=O)NC3CCSC3=O)c(=O)n(-c3ccccc3)c2C1 (stereo unspecified)	6%	-5%	1%	25µM*	2%
CCOC(=O)/C(=N\Nc1cc(Cl)ccc1Cl)N1CC(C)OC(C)C1 (stereo unspecified)	1%	-1%	2%	-1%	16%
O=C1c2ccccc2C2(c3ccccc3)N1CCN2C(=O)C(Cl)(Cl)Cl (stereo unspecified)	·	1%	-4%	-1%	20%
CCCCC(=O)Nc1nc(-c2ccc(S(=O)(=O)N3CCOCC3)cc2)cs1	·	3%	1%	28µM*	9%
COc1ccc(NC(=O)CSc2nc(-c3ccc(OC)cc3)[nH]c2-c2ccc(OC)cc2)cc1	·	·	·	-13%	·
CCCCN(CCCC)CCCNC(=O)c1cc(-c2ccc(Cl)s2)nc2ccccc12	·	·	·	35µM*	·
CC(C(=O)N1CCCCC1)n1ncn2cccc2c1=O (stereo unspecified)	-3%	-2%	?	28µM*	-1%
CCOc1nc(-c2ccccc2)ccc1-c1noc(-c2ccco2)n1	5%	?	44%	35µM*	-15%
CCCCCn1c(=O)[nH]c2cc(C(=O)NCCCN3CCC(C)CC3)ccc2c1=O	5%	3%	2%	28µM*	-4%
O=C(NCC(O)c1ccccc1)c1cccc(S(=O)(=O)N2CCOCC2)c1 (stereo unspecified)	6%	1%	2%	32µM*	1%
Cc1ccc(C)c(N(CC(=O)Nc2ccccc2C(=O)NCc2ccco2)S(=O)(=O)c2ccccc2)c1	-4%	-2%	-15%	35µM*	15%
CCCCCCCC(=O)Nc1ccc(C(=O)N/N=C/c2cccc([N+](=O)[O-])c2)cc1	2%	0%	0%	28µM*	-8%
O=C(c1ccc2c(=O)n(Cc3ccco3)c(=S)[nH]c2c1)N1CCN(Cc2ccc3c(c2)OCO3)CC1	·	·	·	0%	·
CCn1cc(/C=N/NS(=O)(=O)c2ccc(OC)cc2)c(C)n1	5%	0%	-14%	32µM*	-4%
Fc1ccc(Sc2cc(Cl)c(-c3ccccc3)nn2)cc1	5%	1%	-5%	28µM*	-1%
O=C1NC(c2ccc3c(c2)OCO3)Nc2ccccc21 (stereo unspecified)	5%	0%	-2%	32µM*	11%
CCN(CCCNC(=O)c1cc2c(=O)n(C)c3ccccc3c2s1)Cc1ccccc1	·	·	·	4%	·
O=C(C[n+]1ccc(-c2nnc3n2CCC3)cc1)c1ccc(Cl)cc1	4%	?	?	32µM*	-24%
